High-throughput results: PubChem BioAssay, National Center for Advancing Translational Sciences (NCATS)
MARV entry inh: inhibitors of Marburg virus binding or cell entry | Marburg virus pseudotyped entry inhibition, cell reporter | Potency, µM (top dose mostly 37.8 µM), without a hit: at the highest dose activity change, negative = inhibition, most hits filed as inhibitors | actives 1.8% (n = 300,000); calls by dose curve; tested in HEK293 cells; further: potency means the concentration at half of the fitted maximal effect
Lassa entry inh: inhibitors of Lassa virus binding or cell entry; Lassa virus pseudotype entry inhibition, cell reporter; Potency, µM (top dose mostly 37.9 µM), for inactives: at the top dose activity change, negative = inhibition, actives largely listed as inhibitors; actives 1.2% (n = 300,000); calls by dose curve; tested in HEK293 cells; further: potency means the concentration at half of the fitted maximal effect; nearly all actives have a fitted effect of over 50% in size
Vaccinia Venus: vaccinia inhibition (Venus reporter); Vaccinia virus Venus reporter expression, fluorescence; Potency, µM (titrated, usually from 36.5 µM), inactives show at the highest dose activity change, negative = inhibition, usual class: inhibitors; actives 0.46% (n = 330,000); calls by dose curve; tested in A549 cells; further: potency means the concentration at half of the fitted maximal effect; nearly all actives have a fitted effect of over 30% in size
HCMV antiviral: human cytomegalovirus inhibition. activity change, negative = inhibition, % at 57.5 µM. actives 4.5% (n = 410,000). HFF cells, HCMV-luciferase reporter, 72 h; stronger effect = lower value. AID 1259415; in the data active means activity change below about -60%; inconclusive means no clear call, values can overlap the other calls; inactive means above about -39%
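Steps: HFFs plated, 16 h 37C; compounds added; HCMV-luciferase added to MOI 1 PFU/cell; 72 h 37C; OneGlo reagent, 5 min room temperature; luminescence read, normalized to controls.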
HCV inh: HCV inhibition | Potency, µM (highest dose often 41.8 µM), inactives show at the highest dose activity change, negative = inhibition, most hits filed as inhibitors | actives 3.4% (n = 340,000) | Huh7.5.1 HCVcc-Cre infection, luciferase reporter, 44 h; active means well fitted inhibition curve with a large enough effect; inconclusive means small, poorly fitted or top-dose-only effect, or another doubt; inactive means no such curve, though single readings can be large or run the other way; further: potency means the concentration at half of the fitted maximal effect
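After 44 h co-culture of compound, cells and HCVcc-Cre (~0.5 moi), substrate is added for 15 min at room temperature and luciferase measured over 15 sec. Cells were seeded at 1,000/well and pre-cultured 4 h.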
VACV mCherry inh: inhibitors of vaccinia virus infection (mCherry reporter signal); AID 720579; Vaccinia virus mCherry reporter infection, fluorescence; actives 0.63% (n = 310,000); Potency, µM (top dose mostly 36.5 µM), without a hit: top-dose activity change, negative = inhibition, actives largely listed as inhibitors; calls by dose curve; tested in A549 cells; further: potency means the concentration at half of the fitted maximal effect; nearly all actives have a fitted effect of over 35% in size
* hit, by the source's call; i = inactive; ? = inconclusive; . = no result shown; ! = not active in a repeat; [ ] = dose if it differs, or a comment. The list is not random: actives were taken first. Their share in the collection is about 7.8%. On the % scale 0 is the no-effect control and ±100 the full control effect.

SMILES | MARV entry inh | Lassa entry inh | Vaccinia Venus | HCMV antiviral | HCV inh | VACV mCherry inh
Cc1cc(C)c(NC(=O)c2ncoc2-c2ccco2)c(C)c1 | . | -5%[46.1 µM] | 3% | -3 | . | i
CC(C)C[C@H]1CN([C@@H](Cc2ccc(O)cc2)CN2CCC[C@H]2CN2C(=O)C(=O)NC[C@@H]2Cc2ccccc2)C(=O)C(=O)N1CC1CCCCC1 | . | . | -10% | -12 | . | -8%
O=C(Nc1ccc2ccccc2c1)c1cnccn1 | ? | ? | . | 104 | 8% | .
COc1ccc(-c2ccc(NS(=O)(=O)c3cc(C)c(C)cc3C)cc2)nn1 | . | 19%[46.1 µM] | -9% | -77* | . | -17%
O=C(NCc1ccccn1)[C@@H]1C[C@H]1[C@@H](NP(=O)(c1ccccc1)c1ccccc1)c1ccccc1 | -16% | 6.5µM* | -9% | -13 | 32% | i
COc1c(C)cc(Br)cc1C(=O)Nc1cccc(NC(=O)c2ccco2)c1 | ? | ? | -23% | -15 | 6.3µM* | 3%
CN(C)CCCNC(=O)[C@@H]1[C@@H](CO)[C@@H]2Cn3c(cccc3=O)[C@H]1N2C(=O)Nc1cc(F)ccc1F | . | . | . | 1 | . | .
O=c1nc2sc3ccccc3n2c(=O)n1-c1ccc(Cl)c(Cl)c1 | 16%[46.1 µM] | 1%[46.1 µM] | 0% | 5 | . | -9%
CC(=O)N1CCN(c2ccc(NCc3ccc(C)cc3)cc2)CC1 | 15% | -6% | . | -4 | -20% | .
O=C(Nc1ccc2nc3n(c(=O)c2c1)CCCCC3)C(=O)Nc1ccccc1F | -14%[46.1 µM] | -22%[46.1 µM] | -18% | 19 | . | -18%
O=C(O)c1ccccc1C(=O)N1CCc2c([nH]c3ccccc23)C1C(F)(F)F (stereo not drawn) | -19%[46.1 µM] | -24%[46.1 µM] | 12% | 4 | 1% | -3%
O=C1/C(=C/c2cccnc2)CC/C1=C\c1cccnc1 | ? | -3%[46.1 µM] | -10% | -99* | 2% | -5%
CC(c1ccccc1)N1C(=O)C2C3CCC(C3)C2C1=O (stereo not drawn) | ? | -3% | -7% | -21 | 5% | -13%
O=C(c1ccc(NC(=S)Nc2ccc(Cl)c(Cl)c2)cc1)N1CCCC1 | 15% | -11% | -19% | -62* | 3% | i
CCCN1C(=O)c2[nH]nc(-c3ccc(OC)cc3)c2C1c1ccccn1 (stereo not drawn) | -15%[46.1 µM] | 0%[46.1 µM] | -3% | 199 | . | -9%
CC(C)(C)NC(=O)C(c1ccc(-c2ccccc2)cc1)N(C[C@H]1CC[C@@H]([C@@H]2CC[C@H](CO)O2)O1)C(=O)c1ccc2ccccc2c1 (stereo partly drawn) | . | . | -10% | -100* | ? | -7%
O=C(Nc1ccc(Cl)c(Cl)c1)N1CCCCCC1 | ? | -1%[46.1 µM] | -1% | 97 | -12% | -6%
O=C(Cc1ccccc1)N(Cc1cccnc1)c1nc2c(F)cc(F)cc2s1 | . | 13µM* | -8% | 0 | . | -16%
CCOc1ccc(N2C(=O)c3[nH]nc(-c4ccc(OC)cc4)c3C2c2cccs2)cc1 (stereo not drawn) | 7.9µM* | ? | ? | -95* | . | ?
COc1ccc(NC(=O)C2CCCN(S(=O)(=O)c3ccc4c(c3)CCCN4C(C)=O)C2)cc1Cl (stereo not drawn) | -10%[46.1 µM] | ? | -2% | ? | 2.5µM* | i
N#Cc1nccnc1S(=O)(=O)c1cccs1 | -35% | 1% | -13% | -97* | -20% | -10%
Cc1ccc(CNC(=O)C2CCN(c3nn4cc(-c5ccc(F)cc5)nc4s3)CC2)cc1 | . | 14%[46.1 µM] | -4% | 0 | . | -8%
O=C(CSc1nc2c([nH]c3ccccc32)c(=O)n1-c1ccccc1)Nc1ccc(Cl)c(Cl)c1 | . | -8%[46.1 µM] | -19% | 12 | . | -7%
CC(C)(C)NC(=O)C(c1ccc(-c2ccccc2)cc1)N(C[C@H]1CC[C@@H]([C@@H]2CC[C@H](CO)O2)O1)C(=O)c1ccc(-c2ccccc2)cc1 (stereo partly drawn) | . | . | ? | . | -24% | 28µM*
CCc1ccc(CNC(=O)CN2C(=O)C3CCCCN3c3ccc(C(=O)N4CCCC4)cc32)cc1 (stereo not drawn) | . | -8%[46.1 µM] | -12% | -11 | . | -7%
SMILES | MARV entry inh | Lassa entry inh | Vaccinia Venus | HCMV antiviral | HCV inh | VACV mCherry inh
O=C(c1ccc(-c2ccccc2Cl)o1)N1CCN(S(=O)(=O)c2cccs2)CC1 | ? | -3% | -29% | 37 | 14µM* | -12%
CC(=O)N[C@@H](C)C(=O)NCC1Cc2cc(C)cc(-c3cnccn3)c2O1 (stereo partly drawn) | . | . | 4% | . | . | -7%
Cc1ccc(O)c(C(=O)c2cc(C#N)c3nc4ccccc4n3c2)c1 | -1%[46.1 µM] | 3% | 244% | -13 | 5µM* | ?
COc1cccc2c1cc1c(=O)n(CC(=O)NCc3ccc(C)o3)nc(C)n12 | 23%[46.1 µM] | . | -7% | 39 | . | -14%
Cc1ccc2c(c1)S/C(=C\c1cccc[n+]1C)N2CCO | . | . | . | -97* | ? | .
CCC(=O)Nc1ccc(S(=O)(=O)N2CCOCC2)cc1 | 23% | 6% | -10% | 30 | 18% | i
CC1Cc2ccccc2N1S(=O)(=O)c1cccc(C(=O)NCc2ccncc2)c1 (stereo not drawn) | 7.9µM* | -20% | ? | -89* | ? | -25%
COc1ccc(Cn2ccc3nc(C)c(C(=O)Nc4ccc(OC)c(OC)c4)cc3c2=O)cc1 | . | -13%[46.1 µM] | -15% | -12 | . | -2%
COc1ccc(C)cc1NC(=O)COc1cc(=O)n(C)c2ccccc12 | ? | ? | -14% | -16 | . | -9%
O=C(CCS(=O)(=O)c1ccc(Br)cc1)Nc1ccc(Cl)c(C(F)(F)F)c1 | . | -20%[46.1 µM] | ? | ? | . | 11µM*
O=C(NCCc1ccccn1)c1cccc(S(=O)(=O)N2CCc3ccccc32)c1 | -7% | -4% | -15% | 19 | ? | -29%
O=C(CCN1C(=O)/C(=C\c2ccccc2)SC1=S)N1CCCCC1 | 3%[46.1 µM] | 0% | -7% | -68* | 6% | ?
CC(=O)c1c2c3c(c(Br)ccc3n(C)c1=O)C(=O)c1ccccc1-2 | 0%[46.1 µM] | -17% | 5% | ? | -6% | i
COc1cc(OC)cc(C(=O)NCCc2csc(-c3ccc(C(F)(F)F)cc3)n2)c1 | . | 3%[46.1 µM] | -18% | -35 | . | -15%
C=CCN1c2ccccc2[C@]23C[C@@H](C(=O)OC)N(C(=O)Nc4ccccc4F)C2=NC(C(=O)OC)=C(C(=O)OC)[C@H]13 | 3%[14.2 µM] | . | . | . | . | .
CCOc1ccc(CNC(=O)CCCn2c(=O)c3cccn3c3cccnc32)cc1 | . | 4%[46.1 µM] | -11% | -8 | . | i
CCc1nc(N)nc(N)c1-c1ccc(Cl)c(N=[N+]=[N-])c1 | ? | ? | 5.6µM* | -79* | ? | ?
O=C1/C(=C/c2cccnc2)CCC/C1=C\c1cccnc1 | ? | 7.1µM* | ? | -101* | ? | ?
CCOc1ccc(CCNC(=O)c2ccc(CSCc3ccccc3C)o2)cc1OCC | . | 2%[46.1 µM] | -20% | -10 | . | 0%
COC(=O)C1=C(c2c(C)noc2C)C[C@@H]2CC[C@H]1N2C(=O)NC1CC1 | . | . | -3% | -97* | 0% | i
Cc1ccc(-c2nc(N/N=C/c3ccncc3)c3ccccc3n2)cc1 | 2.9µM* | ? | -8% | 100 | -23% | -7%
O=C(Nc1ccc(S(=O)(=O)N2CCCC2)cc1)c1ccc([N+](=O)[O-])o1 | . | . | . | . | 2.8µM* | .
